PMC12864922, “TDP-43 directly inhibits mRNA accumulation in neurites through modulation of mRNA stability”
Over roughly 9,900 sequences, “r (bound/input frequency ratio)” has its median near 0.7; the highest 2% begin near 6.5. What follows is part of a selection rich in the highest values, with near analogues and random picks from the rest.

B1: ENSMUSG00000028439.169|Fam219a (ssRNA)
RNA: GGGAGUUCUACAGUCCGACGAUCGCUUCGAUAUCCGCAUGCUAAGUGGCUGUAUGAUAUGGUAUGGUAUGGUAUGGUAUGGUAUGGUAUGGUAUGCACAUGUGUGUGCAUGUGUGUGUGCCUGUGUGUGUGCGUGUGCGUGUGUGUAUGUGUGUGCGUGUGUGUGUGUGUGUGUUGUACCCGAGUGUGUGUUGAGCCUAUCUGUCCAGGGAACCAGAUUGGUGUCCGAGAUGAGGAAAUGGCUGUGGCCUGGGAAAUCAGUGAGAGGCCGCUUGGGAAUGAGAAUGCAGUGGACUGAAAGCACCUCUUGCGGUCGCACUAGUGUGGAAUUCUCGGGUGUCAAGG
B2: ENSMUSG00000028439.168|Fam219a (ssRNA)
RNA: GGGAGUUCUACAGUCCGACGAUCGCUUCGAUAUCCGCAUGCUAGAGCCAAGUGGCUGUAUGAUAUGGUAUGGUAUGGUAUGGUAUGGUAUGGUAUGGUAUGCACAUGUGUGUGCAUGUGUGUGUGCCUGUGUGUGUGCGUGUGCGUGUGUGUAUGUGUGUGCGUGUGUGUGUGUGUGUGUUGUACCCGAGUGUGUGUUGAGCCUAUCUGUCCAGGGAACCAGAUUGGUGUCCGAGAUGAGGAAAUGGCUGUGGCCUGGGAAAUCAGUGAGAGGCCGCUUGGGAAUGAGAAUGCAGUGGACUGACUCUUGCGGUCGCACUAGUGUGGAAUUCUCGGGUGUCAAGG
B3: ENSMUSG00000028439.163|Fam219a (ssRNA)
RNA: GGGAGUUCUACAGUCCGACGAUCGCUUCGAUAUCCGCAUGCUAUCUUCAAGAGCAAGCUUAAGGAAAUACAGUGAGCCAAGUGGCUGUAUGAUAUGGUAUGGUAUGGUAUGGUAUGGUAUGGUAUGGUAUGCACAUGUGUGUGCAUGUGUGUGUGCCUGUGUGUGUGCGUGUGCGUGUGUGUAUGUGUGUGCGUGUGUGUGUGUGUGUGUUGUACCCGAGUGUGUGUUGAGCCUAUCUGUCCAGGGAACCAGAUUGGUGUCCGAGAUGAGGAAAUGGCUGUGGCCUGGGAAAUCAGUGAGAGGCUCUUGCGGUCGCACUAGUGUGGAAUUCUCGGGUGUCAAGG
B4: ENSMUSG00000061578.598|Ksr2 (ssRNA)
RNA: GGGAGUUCUACAGUCCGACGAUCGCUUCGAUAUCCGCAUGCUAUAAAAUAUGAUUCAGGCAAAUUCAAUGCAACUCAAAAUUUCCACCAAUCCCAUAUUGUCCCUAGCAAUGACAAAAUUAUUUGCAAGACAGACCCUGUGACCUGUAGAGGCAAAAUAUAUGGUGGCUUGCCUGGCUGGCCUGUGAUAUAGUGGACUGUCUUAGUGAUCGGACUUCAGGGAGCAACCUAUAGGAAAUGCAAAGGCUUAGAGGGGACGGACAGCUCCCUGACCCUGGAUGGCCAGGAAUGGUGCUAGCUAGGGCUCUUGCGGUCGCACUAGUGUGGAAUUCUCGGGUGUCAAGG
B5: ENSMUSG00000031028.646|Tub (ssRNA)
RNA: GGGAGUUCUACAGUCCGACGAUCGCUUCGAUAUCCGCAUGCUACCCCACUGAGGUCCAGGUAGAGCAGAUGAGGCUGAAAUGUAGAGUGUUCUAUAGAGCAUCUCAGUAGCAUAGAAGGAGAAGCCCAGCUCCAACCUCCUGGACCCCAUACUGGUGACCAGCUUGGUGAGGACAGGCAAAAUUUCUCUAGCUGAGAGCACACUUAGCCAGUUUUCACGCCUAGAACAUAUAUGUCGAUUUGCACAUGAUUGUCUUUUCCUAUUUUGGAGUGGUCAGACAUUUUAUUUUUGUUCAAAAUUAUCCUCUUGCGGUCGCACUAGUGUGGAAUUCUCGGGUGUCAAGG
B6: ENSMUSG00000031028.671|Tub (ssRNA)
RNA: GGGAGUUCUACAGUCCGACGAUCGCUUCGAUAUCCGCAUGCUAGAGAGCACACUUAGCCAGUUUUCACGCCUAGAACAUAUAUGUCGAUUUGCACAUGAUUGUCUUUUCCUAUUUUGGAGUGGUCAGACAUUUUAUUUUUGUUCAAAAUUAUCUGGAGUUUUAGACAAACUUGCAAAACUGUGCUUUUAUUAAGUGACUUUUUGAAUAAACUUUUUGGUAUUCUGAAGCAAAUGUAUUUAUUUAUUGGUAUGUGCAAUGACAAACUUGGUAUUUUCCCAUAAUGACAUUAUGUAUGUUGUAGACUCUUGCGGUCGCACUAGUGUGGAAUUCUCGGGUGUCAAGG
B7: ENSMUSG00000029636.275|Wasf3|21:26 (ssRNA)
RNA: GGGAGUUCUACAGUCCGACGAUCGCUUCGAUAUCCGCAUGCUAUCCCUACGCCCUGCUUUGGCCACACACUGAGUGCUCUGUGCUGCGCCAUGGCCAUCCUGGAGCCUGCGCACACGUGGCCGCUGCUGUGACUCGCUGUCCUUGGUAAUUGGUGAGAGGCUUUUUCUUUCUUUCUCAGUUCUGCUUUUCCACACUGAGACCCACCAUGUUGACAUCAUCCUCGCGACGUUGACAUUUGAGCCUUUUGUUCUGUCUCCCAUGUGCCCUGUAGAACCCAGCACUCAUGUUUGGCAAAACUUUUUCUCUUGCGGUCGCACUAGUGUGGAAUUCUCGGGUGUCAAGG
B8: ENSMUSG00000061578.898|Ksr2 (ssRNA)
RNA: GGGAGUUCUACAGUCCGACGAUCGCUUCGAUAUCCGCAUGCUAGACACUACCCAAACCCUAGCACUCUCCCAGUGACUCUCCUAUGAGUACAUAUGCCAUCCUGCUUCCUUUGUGGCAAAACCCUGGGUCACCCAGAGACAGAUUUCCCAGAAUCCCUGGGCCACUUCUCAAUUCUACCCAUGACAGACAUGUCCCAUCCAUGAGCCCAGAUAGUCAAAGACUUCAGCACAAGGGUGUUUAGAGUAGGCAGUGUGGAAGUAUCAAUAAGGUUAUUGAGAUGAGGAUUUAGAAAGAUCCAUGUACUCUUGCGGUCGCACUAGUGUGGAAUUCUCGGGUGUCAAGG
B9: ENSMUSG00000042529.46|Kcnj12|142:149 (ssRNA)
RNA: GGGAGUUCUACAGUCCGACGAUCGCUUCGAUAUCCGCAUGCUAGGCCAAAAUGACUGGCUCACGGCCUCGGAGGCUGAUGUAUACCCAUGGGCAAGGAGGUGACUUCUUGGGGUAGGGUUGCUCAGGAGUUAGGGACUCUGCUGGAGGCCUUAGGUGCAGGUCCCAGCCCCGGUGGGAGGAGGCACACAUACUACACUUCAUUGGUUUUUAACUUGGGCAAGACUGUUUACAAACAAAAACAAACAAACAAACAAUCAAAAAAAAAACCCACCCCACAAAACACAAGAAAACAUUAACAGGUGCUCUUGCGGUCGCACUAGUGUGGAAUUCUCGGGUGUCAAGG

These binders were tested against TDP-43 (Homo sapiens, UniProt Q13148 1-414) (assay: RNA Bind-n-Seq with designed 260-mer pool; 25 mM Tris-HCl, 150 mM KCl, 3 mM MgCl2, BSA (printed 500 mg/mL), 20 units/mL SUPERase IN; pH not stated; 500 nM RNA pool, 1 h, 4 C; TDP-43 5, 50, 500 nM; high values mean tight binding). Conditions: protein: recombinant; tags: SBP (GST cleaved off with PreScission; pGEX-GST-SBP).
Outline: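 An in vitro-transcribed pool of 260-nt 3′ UTR oligos (500 nM) was incubated for 1 h at 4 °C with recombinant SBP-tagged TDP-43 at 5, 50 or 500 nM held on streptavidin beads. The buffer contained 25 mM Tris-HCl, 150 mM KCl, 3 mM MgCl2, BSA and SUPERase IN. Biotin-eluted bound RNA was sequenced, and binding, R, is each oligo's normalized read abundance in the bound sample over that in input.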

Chain of TDP-43 (Q13148 whole entry): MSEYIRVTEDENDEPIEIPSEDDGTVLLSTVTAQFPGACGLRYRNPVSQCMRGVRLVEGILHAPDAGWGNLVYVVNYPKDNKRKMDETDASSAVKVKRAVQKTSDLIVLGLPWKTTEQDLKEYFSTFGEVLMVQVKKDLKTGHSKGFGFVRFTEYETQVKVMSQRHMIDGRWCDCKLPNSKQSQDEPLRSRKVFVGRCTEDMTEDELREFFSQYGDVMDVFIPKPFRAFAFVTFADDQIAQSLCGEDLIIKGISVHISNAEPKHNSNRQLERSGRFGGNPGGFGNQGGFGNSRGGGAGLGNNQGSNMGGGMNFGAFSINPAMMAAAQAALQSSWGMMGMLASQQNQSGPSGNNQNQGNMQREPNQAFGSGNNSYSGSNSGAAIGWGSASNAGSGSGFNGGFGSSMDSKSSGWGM

**Q.** How did the binding signal turn out when B1 was run?
**A.** 6.41 R (bound/input frequency ratio)

**Q.** Which binding signal does the source give for B2 here?
**A.** 7.15 R (bound/input frequency ratio)

**Q.** Which binding signal does the source give for B3 here?
**A.** 5.79 R (bound/input frequency ratio)

**Q.** Which binding signal does the source give for B4 here?
**A.** 0.515 R (bound/input frequency ratio)

**Q.** How did the binding signal turn out when B5 was run?
**A.** 0.442 R (bound/input frequency ratio)

**Q.** With B6 as the binder, how does the binding signal read?
**A.** 0.247 R (bound/input frequency ratio)

**Q.** B7 was tested. Which binding signal did it give?
**A.** 1.01 R (bound/input frequency ratio)

**Q.** Which binding signal does the source give for B8 here?
**A.** 0.362 R (bound/input frequency ratio)

**Q.** How did the binding signal turn out when B9 was run?
**A.** 0.514 R (bound/input frequency ratio)
